Screening data deposited in PubChem by National Center for Advancing Translational Sciences (NCATS).
Shiga toxin inh: A qHTS for Small Molecule Inhibitors of Shiga Toxin | Vero cells, Shiga toxin protein synthesis inhibition reporter | inhibition, % at 38.7 µM | 9.2% of 290,000 active | AID 2315, 2010; in the data active means inhibition mostly above about 28%, no sharp cut-off; inactive means mostly below about 43%
Pf growth 48h: Primary qHTS for delayed death inhibitors of the malarial parasite plastid, 48 hour incubation; P. falciparum luciferase growth in erythrocytes, 48 h; Potency, µM (doses to about 28.7 µM), most hits filed as inhibitors; 5.9% of 310,000 active; active means well fitted inhibition curve with a large enough effect; inconclusive means small, poorly fitted or top-dose-only effect, or another doubt; inactive means no such curve, though single readings can be large or run the other way
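Compounds are pin-transferred into medium, infected erythrocytes (2% hematocrit, 0.1% parasitemia final) are added, and plates sit one parasite generation at 37 C in 5% CO2. Detection reagent is then added and luminescence measured.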
NS1 function inh: qHTS Assay for Inhibitors of Influenza NS1 Protein Function. Potency, µM (highest dose often 46.1 µM). AID 2326, 2010. 0.4% of 270,000 active; further: actives are rising curves; nearly all actives have a fitted effect of over 50% in size
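In this qHTS, NS1 from influenza A is expressed in budding yeast, where it slows growth. Cells are switched from glucose to 2% galactose medium (pH 6.0, -URA), treated with compound, and growth recovery is read at OD600.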
SARS PLP yeast: qHTS of Yeast-based Assay for SARS-CoV PLP | Potency, µM (top dose mostly 32.9 µM), usual class: activators | 0.19% of 330,000 active | S. cerevisiae expressing SARS-CoV PLpro, growth rescue; further: nearly all actives have a fitted effect of over 55% in size
Cycloheximide cs: Cycloheximide Counterscreen for Small Molecule Inhibitors of Shiga Toxin; cell reporter, cycloheximide protein synthesis inhibition counterscreen; max response, %; 12% of 300,000 active; in the data active means max response mostly above about 13%, no sharp cut-off; inactive means mostly below about 14%; further: read at 38.3 µM for the half of the compounds with a filed dose
Pf growth 96h: Primary qHTS for delayed death inhibitors of the malarial parasite plastid, 96 hour incubation; Potency, µM (highest dose often 28.7 µM), usual class: inhibitors; P. falciparum luciferase reporter growth, 96 h; 6.9% of 320,000 active; active means well fitted inhibition curve with a large enough effect; inconclusive means small, poorly fitted or top-dose-only effect, or another doubt; inactive means no such curve, though single readings can be large or run the other way
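Compounds incubated with erythrocytes infected by luciferase-expressing P. falciparum (2% hematocrit, 0.05% parasitemia final) for 96 hours, 37 C in 5% CO2. Growth inhibition scored as decreased luciferase luminescence.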
Large screens that a line does not name were inactive. In the library only some 21% were active in any assay of this set; here they are far more common. Unless noted, the call rests on the fitted dose curve.

CCSc1nnc2c(n1)[nH]c1c(C)cccc12	Cycloheximide cs 19 (no result: Pf growth 48h, Pf growth 96h)
Cc1ccc(C(=O)Nc2ccc(Cl)cn2)cc1	Shiga toxin inh 54.8, Cycloheximide cs 33.8
CC(=O)c1c(C)cc(C)c(CSc2ccccn2)c1C	Pf growth 96h inconclusive
Clc1cccc(C[n+]2cc(-c3ccccc3)n3c2CCC3)c1	Pf growth 48h 2.08µM, Pf growth 96h 0.185µM
N#C/C(=N\Nc1ccc(Br)cc1)C(=N)N1CCOCC1	Shiga toxin inh 107, Cycloheximide cs 69 (no result: NS1 function inh)
COc1ccc(NC(=O)c2cc(-c3ccccc3Cl)on2)cc1	Shiga toxin inh 130, Pf growth 48h inconclusive, Cycloheximide cs 44, Pf growth 96h inconclusive
COc1ccc(C2=NN(C(=O)CCC(=O)O)C(c3ccc(Br)cc3)C2)cc1 (configuration not stated)	Pf growth 96h inconclusive
CCOc1ccccc1-c1cc(-c2n[nH]c(=S)n2CC)c2ccccc2n1	Pf growth 48h 1.9µM, Pf growth 96h 1.7µM
O=C(NN1CCOCC1)c1cccc(COc2cccc(Br)c2)c1	Cycloheximide cs 16.1, Pf growth 96h inconclusive
Cc1cc(OCCCn2ccnc2)ccc1C(C)C	Pf growth 48h inconclusive
Cc1ccc(NC(=O)c2cc3nc(C)cc(C)n3n2)cc1	Shiga toxin inh 101, Cycloheximide cs 47 (no result: Pf growth 48h)
O=C(Nc1ccc(C2SCCS2)cc1)c1ccccc1	Shiga toxin inh 135.8, Cycloheximide cs 60.3
Clc1ccc(CSc2ccc(-c3cccnc3)nn2)cc1	Cycloheximide cs 27, Pf growth 96h inconclusive (no result: NS1 function inh)
COc1ccc(-c2nnn(CC#N)n2)cc1OC	none (no result: Pf growth 96h)
N=c1sccn1CC(=O)NC(c1ccccc1)c1ccccc1	none (no result: NS1 function inh)
Cn1c(COc2ccccc2)nc2ccccc21	Shiga toxin inh 67, Cycloheximide cs 32
Cc1ccc(C(=O)NCCc2nnc3ccc(SCC(=O)Nc4ccccc4C)nn23)cc1	Pf growth 48h inconclusive, Pf growth 96h 10µM
O=C(C1CCN(S(=O)(=O)c2ccccc2)CC1)N1CCN(Cc2ccccc2)CC1	Pf growth 96h inconclusive
Cc1cccc(OCCn2c(=O)n(C)c3ccccc32)c1	Shiga toxin inh 115, Cycloheximide cs 67, Pf growth 96h inconclusive (no result: Pf growth 48h)
CCOC(=O)c1[nH]c(C)c(C(=O)N2CCN(c3ccc(OC)cc3)CC2)c1C	none (no result: NS1 function inh)
COc1ccc(-c2noc(CCC(=O)N3CCN(c4cccc(F)c4)CC3)n2)cc1	none (no result: Shiga toxin inh, Pf growth 48h, NS1 function inh, Cycloheximide cs, Pf growth 96h)
c1ccc(Cn2ncc3c2ncn2nc(-c4ccncc4)nc32)cc1	none (no result: Shiga toxin inh, Pf growth 48h, SARS PLP yeast, Cycloheximide cs, Pf growth 96h)
CC(C)N(CCNCc1nnc(-c2ccccc2)o1)C(C)C	none (no result: NS1 function inh)
Cc1ccc(-c2nc(-c3ccccn3)no2)cc1	none (no result: Pf growth 96h)
Cc1ccc(O)c(/C=N/NC(=O)C2=NNC(c3ccccc3)(c3ccccc3)C2)c1	Pf growth 48h 2.9µM, SARS PLP yeast 6.3µM, Pf growth 96h inconclusive
ONC(=Nc1ccccc1)c1ccc(Cl)cc1	none
CN(C)CC(O)COc1cccc(OCC(O)CN(C)C)c1 (configuration not stated)	Pf growth 48h inconclusive, Pf growth 96h inconclusive
CCOc1ccc(N=C(/C(C(=O)C(=O)N2CCOCC2)=C(/O)c2ccccc2)c2ccccc2)cc1	Shiga toxin inh 62, Cycloheximide cs 47
CCN1/C(=C2\OC(=S)N(C)C2=O)C=Cc2ccccc21	none (no result: NS1 function inh)
COc1cc([N+](=O)[O-])ccc1NC(=O)NCc1ccco1	none
CC1(O)c2ccccc2C(=O)N1Cc1ccccc1 (configuration not stated)	none
C=CCN1C=CC(=CC=C(C#N)C#N)C=C1	Shiga toxin inh 74, Cycloheximide cs 21
